Assay outcomes as filed in PubChem BioAssay.
Only a selection was taken, and hits are over-represented in it overall.
nsP2pro primary: Primary qHTS for inhibitors of NSP2Pro chikungunya virus (CHIKV); Potency, µM (series often up to 24.9 µM), for the others: at the highest dose activity change, negative = inhibition, hits mostly inhibitors; Polyprotein P1234 (Chikungunya virus (strain S27-African prototype)), Q8JUX6; 1.1% of 31,000 active; FRET peptide cleavage, nsP2pro, fluorescence 1 h; note: nearly all actives have a fitted effect of over 60% in size
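Purified recombinant nsP2pro (150 nM final) in 10 mM Tris-HCl pH 8.0 with 0.01% Tween 20 was preincubated 15 min at room temperature with compound (7 concentrations, up to 25 uM). FRET peptide 2 substrate (2.5 uM final) was then added; fluorescence was read after 1 h.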
nsP2 cell sec: Secondary cell base assay for inhibitors of NSP2Pro Chikungunya virus (CHIKV); shares compounds with nsP2pro primary; cell-based CHIKV nsP2 protease reporter assay; Potency, µM (highest dose often 51.1 µM), for inactives: top-dose activity change, negative = inhibition, hits mostly inhibitors; 10% of 450 active; note: nearly all actives have a fitted effect of over 70% in size
CHIKV NSP2 FL: Selectivity profile for inhibitors of NSP2Pro chikungunya virus (CHIKV): Full length NSP2 enzyme counterscreen (CHIKV-NSP2) | Potency, µM (series often up to 50.7 µM), for the others: top-dose activity change, negative = inhibition, most hits filed as inhibitors | Full-length CHIKV NSP2 protease enzymatic counterscreen | AID 1964101, 2024 | shares compounds with nsP2pro primary | 39% of 410 active; note: nearly all actives have a fitted effect of over 65% in size
Furin counterscr: Selectivity profile for inhibitors of NSP2Pro chikungunya virus (CHIKV): Human furin counterscreen; shares compounds with nsP2pro primary; Recombinant human furin enzymatic counterscreen, fluorogenic substrate; Potency, µM (highest dose often 50.6 µM), inactives show top-dose activity change, negative = inhibition, usual class: inhibitors; 6% of 410 active
NS23 peptide cs: Selectivity profile for inhibitors of NSP2Pro chikungunya virus (CHIKV): Endogenous NS2/3 peptide Counterscreen; Potency, µM (top dose mostly 51 µM), for the others: at the top dose activity change, negative = inhibition, usual class: inhibitors; AID 1964103, 2024; shares compounds with nsP2pro primary; Purified CHIKV nsP2 protease, endogenous NS2/3 peptide cleavage; 34% of 410 active; note: nearly all actives have a fitted effect of over 55% in size
Papain counter: Selectivity profile for inhibitors of NSP2Pro chikungunya virus (CHIKV): Papain Counterscreen; 5% of 410 active; shares compounds with nsP2pro primary; Potency, µM (series often up to 51 µM), inactives show top-dose activity change, negative = inhibition, usual class: inhibitors; purified papain protease activity, enzymatic inhibition
Target sequence (P00784 whole entry, looked up): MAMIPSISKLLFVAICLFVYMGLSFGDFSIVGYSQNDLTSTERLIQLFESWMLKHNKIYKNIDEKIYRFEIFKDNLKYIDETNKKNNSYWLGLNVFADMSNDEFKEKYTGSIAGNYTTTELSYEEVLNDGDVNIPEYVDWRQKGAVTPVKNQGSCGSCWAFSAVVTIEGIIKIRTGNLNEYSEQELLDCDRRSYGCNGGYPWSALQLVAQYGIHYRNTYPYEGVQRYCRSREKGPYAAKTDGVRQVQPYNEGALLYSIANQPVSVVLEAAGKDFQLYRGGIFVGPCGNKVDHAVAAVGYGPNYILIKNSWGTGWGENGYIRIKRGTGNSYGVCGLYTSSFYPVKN
nsP2pro confirm: Confirmatory qHTS for inhibitors of NSP2Pro chikungunya virus (CHIKV). shares compounds with nsP2pro primary. CHIKV nsP2 protease enzymatic activity, qHTS. Potency, µM (highest dose often 25.5 µM), for the others: at the top dose activity change, negative = inhibition, usual class: inhibitors. 43% of 410 active. AID 1964105, 2024; note: nearly all actives have a fitted effect of over 75% in size
HCV NS3 4A cs: Selectivity profile for inhibitors of NSP2Pro chikungunya virus (CHIKV): NS34A-HCV Counterscreen | AID 1964106, 2024 | HCV NS3/4A protease biochemical counterscreen | 20% of 410 active | shares compounds with nsP2pro primary | Potency, µM (highest dose often 50.9 µM), most hits filed as inhibitors; note: nearly all actives have a fitted effect of over 55% in size
The depositor's hits bear a star; i = inactive; ? = inconclusive; ! = not active in a repeat; [ ] = dose if it differs, or a comment. Calls come from the whole dose curve. % is set by controls: 0 for no effect and ±100 for the full control effect; potency is the fitted concentration of half-maximal effect.

SMILES | nsP2pro primary | others
COC(C)(C)CCn1nc(Nc2c(C)cccc2C)c2cnc(Nc3ccc(OCCN4CCCC4)c(F)c3)nc21 | 112.4%
COc1ccc(-c2ccc(NC(=O)c3cccs3)cn2)cc1 | ? | nsP2 cell sec=0.2%;CHIKV NSP2 FL=?;Furin counterscr=-4.1%;NS23 peptide cs=-14.6%;Papain counter=-3.8%;nsP2pro confirm=-6.5%;HCV NS3 4A cs=?
O=C(OCCN(CCO)CCO)c1ccccc1O | -20.2%
COc1cccc(-c2noc(CN3CCC(c4nc(-c5cccn5C)no4)C3)n2)c1OC (stereo unspecified) | -13.1%
Cc1ccnc(NC(=S)N2CC3CN(c4ncc(C(F)(F)F)cc4Cl)CC3C2)c1 (stereo unspecified) | -0.9%
CC1CCCCCCCc2cc(O)cc(O)c2C(=O)O1 (stereo unspecified) | 133.7%
COc1ccccc1NC(=O)CCCOc1cc(=O)n(C)c2ccccc12 | -12.8%
COCCCN1CC2(CCN(C(=O)CCn3cc(C)cn3)CC2)CC1=O | 1.4%
Oc1cc2c(cc1CN1CCN(c3ncccn3)CC1)OCO2 | 10µM* | nsP2 cell sec=-28.7%;CHIKV NSP2 FL=?;Furin counterscr=-3.9%;NS23 peptide cs=16.3µM*;Papain counter=-3.4%;nsP2pro confirm=7.11µM*;HCV NS3 4A cs=?
Cc1ccc(-c2cc(C(=O)Nc3ccc(S(C)(=O)=O)cc3)c3ccccc3n2)cc1C | i
COC(=O)C1=C(C)NC(C)=C(C(=O)OCC(C)C)C1c1ccccc1[N+](=O)[O-] (stereo unspecified) | 9.88µM* | nsP2 cell sec=?;CHIKV NSP2 FL=?;Furin counterscr=-11.0%;NS23 peptide cs=14.6µM*;Papain counter=16.7%;nsP2pro confirm=10µM*;HCV NS3 4A cs=i
CCOC(=O)c1ccc(NC2SC(=O)N(Cc3cccc(C(=O)O)c3)C2=O)cc1 (stereo unspecified) | 7.94µM* | nsP2 cell sec=-6.3%
CNc1nc(C#N)c(-c2cccc3ccccc23)o1 | -4.2%
c1c2c(cc3c1OCO3)-c1cc3ccc4c(c3c[n+]1CC2)OCO4 | ? | nsP2 cell sec=-6.1%;CHIKV NSP2 FL=?;Furin counterscr=4.11µM*;NS23 peptide cs=?;Papain counter=-21.8%;nsP2pro confirm=?;HCV NS3 4A cs=i
CC1(C)Oc2ncnc(N)c2N=C1c1ccc(C2CCC(CC(=O)O)CC2)cc1 (stereo unspecified) | -7.1%
CC(=O)c1ccc(NC(=O)N[C@H]2CO[C@H]3[C@@H]2OC[C@@H]3Nc2nccc(-c3ccco3)n2)cc1 | -11.1%
COc1ccc(CN2COc3ccc4c(oc(=O)c5ccccc54)c3C2)cc1OC | -27.7%
C=C[C@]1(C)C[C@H](O)[C@H]2C(=C)C(=O)O[C@@H]2[C@H]1C(=C)CO | ? | nsP2 cell sec=?;CHIKV NSP2 FL=?;Furin counterscr=-3.7%;NS23 peptide cs=-23.1%;Papain counter=-9.9%;nsP2pro confirm=?;HCV NS3 4A cs=i
Cc1c(Cl)cccc1NC(=O)Cn1c(CCC(=O)O)ccc1-c1cccs1 | 6.3%
COc1ccc(CNc2nc(-c3ccco3)nn2C(=O)c2ccccc2Cl)cc1 | -22.0%
COc1ccc(-n2cnc3cc(C(=O)N4CCCCC4)ccc32)cc1 | -51.9%
Cc1ccccc1C1=CCN(c2ncc(NC(=O)c3ccc(Cl)cc3)cc2C(=O)O)CC1 | ? | nsP2 cell sec=-4.7%
CCC(C)/C=C(C)/C=C/C1=CC2=CC(=O)C(C)(O)C(OC(C)=O)C2CO1 (stereo unspecified) | -2.5%
CO/N=C(/C(=O)N[C@@H]1C(=O)N2C(C(=O)O)=C(CSC(=O)c3ccco3)CS[C@H]12)c1csc(N)n1 | 11.1µM*! | nsP2 cell sec=-7.9%;CHIKV NSP2 FL=-5.0%;Furin counterscr=-5.2%;NS23 peptide cs=9.2%;Papain counter=?;nsP2pro confirm=-9.6%;HCV NS3 4A cs=i
O=C(O)CCc1ccc(-c2cccs2)n1CC(=O)Nc1ccccc1C(F)(F)F | 10.4% | nsP2 cell sec=-6.6%;CHIKV NSP2 FL=-22.6%;Furin counterscr=-16.4%;NS23 peptide cs=-29.7%;Papain counter=-15.7%;nsP2pro confirm=?;HCV NS3 4A cs=i
SMILES | nsP2pro primary | others
O=C(O)c1cccc(-c2noc(-c3ccc(Cl)cc3)n2)c1 | i
CC(=O)c1cc([N+](=O)[O-])c(Sc2ccc(F)cc2F)s1 | -21.3%
Cc1cc(C)nc(NC(=S)N2CCN(c3cc(C(F)(F)F)nc(C)n3)CC2)c1 | 3.0%
C=CC(=O)Nc1cccc(Nc2nc(Nc3ccccc3)ncc2C)c1 | 6.8%
CCOC(=O)c1ccc(NC(=O)CN2CCCCC2)cc1 | 8.9%
O=C(NCc1ccccc1)c1cnc2n1CCN(Cc1ccccc1)CC2 | i
O=C(/C=C/c1ccc(O)c2c1[C@H](C(=O)O)[C@@H](c1ccc(O)c(O)c1)O2)O[C@H](Cc1ccc(O)c(O)c1)C(=O)O | 86.7%
COc1cccc(-c2nc(-c3cccc(C(=O)O)c3)no2)c1 | i
CC12C=CC(=O)NC1CCC1C2CCC2(C)C(C(=O)Nc3cc(C(F)(F)F)ccc3C(F)(F)F)CCC12 (stereo unspecified) | -15.4%
CCOc1ccccc1NC(=O)Nc1cccc(-c2ccc(N3CCCC3)nn2)c1 | -9.6%
CCCCCCCCCCCCCCCCCC(=O)NCCCC[C@H](NC(=O)CC[C@@H](NC(=O)[C@H](C)NC(=O)[C@@H](C)O[C@H]1[C@H](O)[C@@H](CO)OC(O)[C@@H]1NC(C)=O)C(N)=O)C(=O)O (stereo partly specified) | -7.8%
